JMJD2A Tudor inh = JMJD2A Tudor domain (human) inhibition. AID 504339. Potency, µM (top dose mostly 114 µM), without a hit: top-dose activity change, negative = inhibition, actives largely listed as inhibitors. O75164. AlphaScreen JMJD2A-Tudor / H3K4me3 peptide binding. hit rate 4.4% among 390,000; further: potency means the concentration at half of the fitted maximal effect; on the % scale 0 is the no-effect control and ±100 the full control effect; nearly all actives have a fitted effect of over 50% in size
HP1b binding inh = HP1-beta chromodomain-methylated histone interaction inhibition. P83916. AlphaScreen HP1-beta / biotin-H3K9me3 peptide binding. Potency, µM (highest dose often 114 µM), for the others: top-dose activity change, negative = inhibition, hits mostly inhibitors. hit rate 0.56% among 390,000. AID 540317; further: potency means the concentration at half of the fitted maximal effect; nearly all actives have a fitted effect of over 70% in size
Target sequence (P83916 whole entry, looked up): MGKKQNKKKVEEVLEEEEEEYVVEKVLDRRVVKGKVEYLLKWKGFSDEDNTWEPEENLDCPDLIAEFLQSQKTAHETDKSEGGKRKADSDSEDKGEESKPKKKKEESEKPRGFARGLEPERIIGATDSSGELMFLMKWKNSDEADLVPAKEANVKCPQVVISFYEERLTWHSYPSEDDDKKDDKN
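AlphaScreen: HP1-beta (50 nM) preformed 30 min with biotin-H3(1-18)K9me3 peptide (50 nM) in PBS pH 7.4, 0.01% Tween-20. Compound added for 30 min at RT, then streptavidin donor/nickel chelate acceptor beads (10 ug/mL) for 30 min.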
G9a inh = G9a (human) methyltransferase inhibition; Q96KQ7; G9a H3K9 monomethylation, AlphaScreen, 2 h; Potency, µM (series often up to 102 µM), without a hit: top-dose activity, negative = inhibition, hits mostly inhibitors; hit rate 8.8% among 350,000; further: potency means the concentration at half of the fitted maximal effect; on the % scale 0 is the no-effect control and ±100 the full control effect; nearly all actives have a fitted effect of over 75% in size
Target sequence (Q96KQ7 913-1193 limits assumed): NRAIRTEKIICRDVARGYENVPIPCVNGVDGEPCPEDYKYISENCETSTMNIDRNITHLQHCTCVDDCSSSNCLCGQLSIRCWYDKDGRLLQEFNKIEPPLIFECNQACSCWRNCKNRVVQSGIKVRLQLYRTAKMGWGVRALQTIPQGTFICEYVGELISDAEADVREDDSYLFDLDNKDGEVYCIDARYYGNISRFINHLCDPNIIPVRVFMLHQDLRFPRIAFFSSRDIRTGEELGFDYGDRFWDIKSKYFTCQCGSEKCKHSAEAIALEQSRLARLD
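Compounds were preincubated with 20 nM G9a for 15 min, after which biotinylated H3K9 peptide (500 nM) and SAM (20 uM) started a 2 h room-temperature reaction. Monomethylated product was quantified by antibody-based AlphaScreen chemiluminescence.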
BAZ2B inh = inhibitors of human BAZ2B bromodomain | Q9UIF8 | AlphaScreen BAZ2B-H3K14Ac peptide displacement | Potency, µM (titrated, usually from 114 µM), inactives show at the highest dose activity change, negative = inhibition, actives largely listed as inhibitors | hit rate 4.4% among 360,000; further: potency means the concentration at half of the fitted maximal effect; on the % scale 0 is the no-effect control and ±100 the full control effect; nearly all actives have a fitted effect of over 60% in size
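Inhibition is scored as reduced AlphaScreen emission. The BAZ2B/b-H3(5-23)K14Ac complex (50 nM each) in PBS pH 7.4, 0.01% Tween-20 meets compound (up to 110 uM) for 30 min at RT before bead addition.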
CtBP-E1A inh = blocks the CtBP interaction with E1A. AlphaScreen GST-E1A/His-CtBP binding, 1536-well; active compounds read low. activity change, % (test concentration not listed). hit rate 0.49% among 340,000; in the data active means activity change below about -65%; inconclusive means mostly about -30% to -63%; further: on the % scale 0 is the no-effect control and ±100 the full control effect
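In 5 uL wells, 23 nL compound meets equimolar GST-E1A and His-CtBP (5X stock 125 nM each) for 2 h, 37 °C. Beads (5X, 50 ug/mL) then 1 h, 37 °C, dark.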
Six1-Eya2 blk = inhibitors of human Six1/Eya2 interaction | Q15475+O00167 | AlphaScreen GST-Six1/His-Eya2 binding, biochemical; active compounds read low | activity change, % (test concentration not listed) | hit rate 0.56% among 360,000; in the data active means activity change below about -65%; inconclusive means mostly about -30% to -63%; further: on the % scale 0 is the no-effect control and ±100 the full control effect
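Compounds are tested against tagged Six1 and Eya2 proteins bridged by glutathione donor and nickel acceptor beads; after a one-hour incubation at 37 °C without light, AlphaScreen emission is recorded.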
An asterisk follows results filed as active; [ ] = remark or other dose. Compounds with a hit are over-represented: about 10% of the library has one in this group of screens. Unless noted, the call rests on the fitted dose curve; in most records, active means well fitted inhibition curve with a large enough effect; inconclusive means small, poorly fitted or top-dose-only effect; inactive means no such curve, though single readings can be large or run the other way.

Screening Cc1cccc(NC(=O)CSCC(=O)Nc2ccc(N3CCOCC3)cc2N2CCOCC2)c1 returned JMJD2A Tudor inh -13%, HP1b binding inh 24% and Six1-Eya2 blk -4.
`COc1cc(/C=C2/C(=N)N3N=C(CC(=O)N4CCOCC4)SC3=NC2=O)ccc1OCc1ccc(F)cc1` gave JMJD2A Tudor inh 4.5µM*, HP1b binding inh 10%, G9a inh 12%, BAZ2B inh -23%, CtBP-E1A inh -17 and Six1-Eya2 blk -1.
OC[C@@H]1CN(Cc2cccs2)C[C@H](n2cnc3c(NCc4ccncc4)ncnc32)O1 was read as CtBP-E1A inh 2 and Six1-Eya2 blk 5.
COc1ccc(CC(=O)NCCS(=O)(=O)N2CCN(c3ccccc3)CC2)cc1 was read as JMJD2A Tudor inh -11%, HP1b binding inh -1%, G9a inh 45µM*, BAZ2B inh -1%, CtBP-E1A inh 4 and Six1-Eya2 blk -5.
CCCC(=O)NCCc1c(I)[nH]c2ccc(OC)cc12 was read as G9a inh -29%[59 µM].
`CN(Cc1ccccc1)C(=O)Cn1nnc(-c2ccccc2)c1COc1ccc2ccccc2c1` gave CtBP-E1A inh -12 and Six1-Eya2 blk -6.
For CC(C)n1c(=O)c2ccccc2n1S(C)(=O)=O the results were CtBP-E1A inh -1 and Six1-Eya2 blk 0.
COCCN1C(=O)N(c2cccc(OC)c2)C(=O)C1CC(=O)Nc1ccccc1 (stereo not drawn) was read as JMJD2A Tudor inh 0%, HP1b binding inh 50%, G9a inh -2%[59 µM] and BAZ2B inh 4%.
For O=C(NC(c1ccccc1)c1ccc2ccccc2n1)C1CCN(Cc2ccc(Cl)c(Cl)c2)CC1 (stereo not drawn) the results were CtBP-E1A inh -24 and Six1-Eya2 blk -8.
For Cc1cccc(C(=O)N2CCC(=O)N(C(COCc3cccc(Cl)c3)Cc3ccccc3)CC2)c1 (stereo not drawn) the results were JMJD2A Tudor inh -17%, HP1b binding inh 57%, G9a inh 79µM*, BAZ2B inh -8%, CtBP-E1A inh -3 and Six1-Eya2 blk -5.
Screening COc1ccc(CCNCC(O)COc2cccc(Br)c2)cc1OC (stereo not drawn) returned JMJD2A Tudor inh 1µM*, HP1b binding inh inconclusive, BAZ2B inh 50µM*, CtBP-E1A inh -6 and Six1-Eya2 blk -13.
CS(=O)(=O)C1=NSC2=NC(=O)/C(=C\c3cccn3-c3ccc(Cl)cc3)C(=N)N21 was read as JMJD2A Tudor inh 45µM*, HP1b binding inh inconclusive, G9a inh 45µM*, BAZ2B inh 40µM*, CtBP-E1A inh -14 and Six1-Eya2 blk -22.
CCNC(=O)CSc1nnc(-c2ccccc2Br)n1-c1cccc(C(F)(F)F)c1 was read as JMJD2A Tudor inh -3%, HP1b binding inh 44%, G9a inh inconclusive, BAZ2B inh 7% and Six1-Eya2 blk -1.
`NNC(=O)c1sc2cc(C(F)(F)F)cnc2c1-c1ccccn1` gave JMJD2A Tudor inh -9%[11.4 µM], HP1b binding inh 32%, G9a inh 5.6µM*, BAZ2B inh inconclusive and Six1-Eya2 blk -4.
CC(C)CNS(=O)(=O)c1cc(C(=O)O)c(Cl)cc1Cl was read as JMJD2A Tudor inh 1%[11.4 µM], HP1b binding inh 19%, G9a inh inconclusive, BAZ2B inh -36%, CtBP-E1A inh 15 and Six1-Eya2 blk 3.
Screening COc1ccc([N+](=O)[O-])cc1N1C(=O)c2cccc3cccc(c23)C1=O returned JMJD2A Tudor inh -4%, HP1b binding inh 17%, G9a inh inconclusive, BAZ2B inh -23%, CtBP-E1A inh -4 and Six1-Eya2 blk 3.
Screening Cc1ccc(C)c(S(=O)(=O)c2cn(C)c3cc(N4CCCCC4C)c(F)cc3c2=O)c1 (stereo not drawn) returned JMJD2A Tudor inh -24%, HP1b binding inh 34%, G9a inh -13%[59 µM] and BAZ2B inh -8%.
